Compounds without any hit were thinned out: in the full panel of roughly 83,000, 20% have a hit.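 Note: values are percent growth. 100 is the growth of untreated cells, values between 100 and 0 indicate rising inhibition; between -100 and 0 indicates cell death.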 Unmarked numbers belong to inactive results. Active and inactive are the calls of the source. The calls were made as follows: active = growth percent below 10; inactive = the rest.
Experiments:
Test in all cases: NCI-60 one-dose screen, 48 h (100 = growth as untreated, 0 = no growth, -100 = all killed)
Conditions in all cases: 10 µM unless noted
[1] = tested on: T-47D breast
[2] = tested on: BT-549 breast
[3] = tested on: MDA-MB-435 melanoma
[4] = tested on: SW-620 colon
[5] = tested on: MCF7 breast
[6] = tested on: HCT-116 colon
[7] = tested on: HCC-2998 colon
[8] = tested on: KM12 colon

| SMILES | growth [1] | growth [2] | growth [3] | growth [4] | growth [5] | growth [6] | growth [7] | growth [8] |
| --- | --- | --- | --- | --- | --- | --- | --- | --- |
| O=C1CCC/C=C\C[C@H]2C=CC(=O)/C2=C/C[C@H](CCc2cccc(C(F)(F)F)c2)O1 | -28% (active) | -29.3% (active) | -42.1% (active) | -32% (active) | -6.2% (active) | -82% (active) | -74.4% (active) | -63.5% (active) |
| c1cc2nc(-c3cn[nH]c3)c3c(c2cc1-c1cn[nH]c1)C1CCC3C1 (centres undefined) | 37.6% | 62% | 75.3% | 77.5% | 49.2% | 61.5% | 84.5% | 37.8% |
| COc1cccc2c(=O)c3c(sc12)c(N1CCNCC1)nc1ccccc13 | 85.5% | 97.6% | 54.7% | -39.2% (active) | 53.2% | -52.4% (active) | 11.1% | 46.3% |
| O=C(Nc1c2ccccc2nc2ccccc12)c1ccccc1CN1C(=O)c2ccccc2C1=O | 33.4% | 76.2% | 30.3% | 15.5% | 10.3% | 16.1% | 41.4% | 26% |
| Fc1cc2c(cc1Cl)N(c1ncnc3ccc(-c4cnc5cnccn45)cc13)CC2 | 74.9% | 83.7% | 101% | 101% | 75.8% | 83.5% | 90.6% | 98.1% |
| C[N+]1=C(/C=C/c2ccc(O)c3ncccc23)C(C)(C)c2ccccc21 | 23.7% | 81.2% | 59.6% | 89% | 13.7% | 10.4% | 92% | 84.4% |
| CC1Cc2c(ncn3c(-c4ccc(F)cc4)nnc23)N(C)c2ccccc21 (centres undefined) | 35.1% | 80.1% | 59.2% | 36.2% | 52.2% | 86% | 80.3% | 72.2% |
| O=C(O)c1cn(C2CC2)c2cc(N3CCN(C(=O)Nc4nc(-c5ccccc5)cs4)CC3)c(F)cc2c1=O | 23.2% | 10.3% | 21% | 29.4% | 7.78% (active) | 17.5% | 34.4% | 13.8% |
| CC([C@H]1CCC2C3CCC4C[C@@H](NC=O)CC[C@]4(C)C3CC[C@@]21C)N(C)C (some centres undefined) | -40.6% (active) | 30.7% | -46.1% (active) | -71.5% (active) | -23.1% (active) | -66.2% (active) | -67.2% (active) | -21.1% (active) |
| COc1ccc(C(=O)N=Nc2c(O)n(C)c3ccccc23)cc1 | 61.9% | 103% | 103% | 97.3% | 61.3% | 99.7% | 117% | 95.5% |
| Cc1ccc(-c2nc(N3CCN(CC(=O)Nc4ccc(Cl)c(C(F)(F)F)c4)CC3)c3ccccc3n2)cc1 | 74.7% | 94.2% | 94.6% | 91.7% | 74.7% | 79.2% | 112% | 94.2% |
| C=C1C(=O)O[C@H]2[C@H]1CC/C(COC(=O)NCCOCCOCC(=O)Nc1ccc(OC)c(C(N)=O)c1O)=C\CC[C@@]1(C)O[C@@H]21 | 47.8% | 68.6% | 53.7% | 18.5% | 32% | 32.8% | 90.4% | 95.2% |
| COC(=O)C(Cc1ccccc1)NC(=O)NC(=O)NC(=O)CI (centres undefined) | 59.3% | 79% | 24.4% | -28.4% (active) | 41.3% | 94.5% | 95.9% | 96.7% |
| CCCCC[C@H](O)C/C=C1/C(=O)C=C[C@@H]1C/C=C\CCCC(=O)O | 50.4% | 54.5% | 36.9% | 51.9% | 19% | 44.5% | 76.5% | 50.9% |
| CCCCn1c(=O)c(-c2cc(-c3ccc(Cl)cc3)nc(-c3ccc(Cl)cc3)c2)cc2cc(C)ccc21 | 95.8% | 103% | 104% | 99.6% | 97.6% | 99.8% | 105% | 102% |
| COc1cc2cc(Oc3ccc(NC(=O)Nc4cc(C(F)(F)F)cc(C(F)(F)F)c4)cc3)c(C)nc2cc1OCCN1CCOCC1 | 26.1% | 68.1% | 22.3% | 20.3% | 7.15% (active) | 10.3% | 38.6% | 13.3% |
| COc1ccc(N2C(=O)C(Oc3ccccc3)C2c2ccc(C)cc2)cc1 (centres undefined) | 96.9% | 99.3% | 98.7% | 94.8% | 96.3% | 95.5% | 97.7% | 96.2% |
| O=c1c2cc(F)ccc2sc2c(N3CCNCC3)nc3ccc(F)cc3c12 | 22.2% | 79.8% | -94.3% (active) | -84.4% (active) | -62.9% (active) | -61.2% (active) | -90.8% (active) | -78.4% (active) |
| N/C(=N\c1nc2ccccc2s1)NC(=O)Nc1cccc2ccccc12 | 38.5% | 71.6% | -27.7% (active) | 19.7% | 23.1% | 0.264% (active) | 38.9% | 14.7% |
| COc1ccc(/C=C/c2c(C(=O)/C=C/c3ccc(C(F)(F)F)cc3)c(C)nc3ccccc23)cc1 | -13.3% (active) | -14.2% (active) | -56.5% (active) | -42.3% (active) | 1.41% (active) | -67.8% (active) | -77% (active) | -67.6% (active) |
| N#CC1=C(N)Oc2c(sc3c(Br)cccc23)C1c1ccc(Br)cc1 (centres undefined) | 23.3% | 48.3% | -53% (active) | 24.4% | 10.9% | 26.6% | 12.9% | 17.8% |
| C#C[C@]1(O)CC[C@H]2[C@@H]3CC=C4c5sc(Nc6cc(F)ccc6F)nc5CC[C@]4(C)[C@H]3CC[C@@]21C | -16.6% (active) | 12.3% | -28.2% (active) | -61.1% (active) | -23.8% (active) | -44.2% (active) | -78.8% (active) | -41.2% (active) |
| COc1ccc(/C=C/c2c(C(=O)/C=C/c3ccc(Cl)cc3)c(C)nc3ccccc23)cc1 | 23.2% | 54.5% | 2.02% (active) | -17% (active) | 26.2% | -64.6% (active) | -48.6% (active) | 30.2% |
| NC1=NC(c2cccc(Br)c2)c2sc3ccc(Cl)cc3c2N1 (centres undefined) | 88.8% | 122% | 98.2% | 103% | 75.4% | 97.9% | 114% | 93.7% |
| CC(=O)OC[C@H]1OC(Sc2sc(C(=O)c3ccc(Cl)cc3)c(N)c2-c2nc3ccccc3s2)[C@H](OC(C)=O)[C@@H](OC(C)=O)[C@@H]1OC(C)=O (some centres undefined) | 89.5% | 98.5% | 96.5% | 82.7% | 82.1% | 50.8% | 109% | 89.3% |
| COc1nc2ccc(C)cc2cc1-c1nc2c(cnn2-c2ccc(Br)cc2)c(=O)[nH]1 | 58.3% | 91.2% | -27.1% (active) | 28.6% | 21.8% | 13.7% | 88.4% | 25% |
| COc1ccn2c(C(C)=O)cc(C(=O)c3ccc4c(c3)Sc3ccccc3N4)c2c1 | 57.4% | 55.6% | -32.9% (active) | 23.4% | 20.9% | 1.38% (active) | 21.2% | 7.27% (active) |
| C[C@H](C(=O)Nc1ccc(S(N)(=O)=O)cc1)S(=O)(=O)c1ccccc1 | 93.2% | 96.8% | 102% | 110% | 96.1% | 92.1% | 111% | 104% |

Source: PubChem BioAssay (NCI)
